Data published in the supplement of paper PMC8728848.
This is one part of a sample in which the strongest signals are shown more often than they occur.

Legend:
Experiment in all cases: glycan array binding signal (z-score within array); higher = stronger binding
Settings in all cases: glycan notation: IUPAC condensed, linker removed
[1] = target: Fuc(a1-2)Gal(b1-3)GlcNAc(b1-3)Gal(b1-4)Glc
Procedure, shortened: (§1)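 Arrays were curated from the Consortium for Functional Glycomics database, 3228 in total, and kept only where the protein sequence was available. Binding is expressed as a within-array Z-score. This score was averaged across arrays of the same protein sequence at different concentrations or buffers and across linkers, and negative values can be read as non-binding.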

[2] = target: Fuc(a1-2)Gal(b1-3)GlcNAc6S
Procedure, shortened: as §1

[3] = target: Fuc(a1-2)Gal(b1-3)[Fuc(a1-4)]GlcNAc(b1-2)Man(a1-3)[Fuc(a1-2)Gal(b1-3)[Fuc(a1-4)]GlcNAc(b1-2)Man(a1-6)]Man(b1-4)GlcNAc(b1-4)[Fuc(a1-6)]GlcNAc(b1-4)[Fuc(a1-6)]GlcNAc
Procedure, shortened: as §1

[4] = target: Fuc(a1-2)Gal(b1-4)GlcNAc(b1-2)Man
Procedure, shortened: as §1

[5] = target: Fuc(a1-2)Gal(b1-4)GlcNAc(b1-3)[Fuc(a1-2)Gal(b1-4)GlcNAc(b1-6)]GalNAc
Procedure, shortened: as §1

[6] = target: Fuc(a1-2)Gal(b1-4)GlcNAc(b1-6)GalNAc
Procedure, shortened: as §1

[7] = target: Fuc(a1-2)Gal(b1-4)[Fuc(a1-3)]GlcNAc(b1-3)Gal(b1-4)[Fuc(a1-3)]GlcNAc(b1-3)Gal(b1-4)[Fuc(a1-3)]GlcNAc
Procedure, shortened: as §1

Fuc(a1-2)Gal6S(b1-4)Glc = target: Fuc(a1-2)Gal6S(b1-4)Glc
Procedure, shortened: as §1

[8] = target: Fuc(a1-2)[Gal(a1-3)]Gal(b1-4)GlcNAc(b1-3)[Fuc(a1-2)[Gal(a1-3)]Gal(b1-4)GlcNAc(b1-6)]GalNAc
Procedure, shortened: as §1

[9] = target: Fuc(a1-2)[Gal(a1-3)]Gal(b1-4)[Fuc(a1-3)]GlcNAc(b1-3)GalNAc
Procedure, shortened: as §1

[10] = target: Fuc(a1-2)[GalNAc(a1-3)]Gal
Procedure, shortened: as §1

[11] = target: Fuc(a1-2)[GalNAc(a1-3)]Gal(b1-3)GlcNAc(b1-3)GalNAc
Procedure, shortened: as §1

[12] = target: Fuc(a1-2)[GalNAc(a1-3)]Gal(b1-4)[Fuc(a1-3)]GlcNAc(b1-3)GalNAc
Procedure, shortened: as §1

[13] = target: Fuc(a1-3)[GalNAc(b1-4)]GlcNAc
Procedure, shortened: as §1

[14] = target: Gal(a1-3)Gal(b1-4)GlcNAc(b1-2)Man
Procedure, shortened: as §1

[15] = target: Gal(a1-3)Gal(b1-4)GlcNAc(b1-2)Man(a1-3)[Gal(a1-3)Gal(b1-4)GlcNAc(b1-2)Man(a1-6)]Man(b1-4)GlcNAc(b1-4)GlcNAc
Procedure, shortened: as §1

Gal(a1-4)Gal(b1-4)Glc = target: Gal(a1-4)Gal(b1-4)Glc
Procedure, shortened: as §1

Gal(b1-3)Gal = target: Gal(b1-3)Gal
Procedure, shortened: as §1

[16] = target: Gal(b1-3)GalNAc(b1-4)Gal(b1-4)Glc
Procedure, shortened: as §1

Gal(b1-3)GlcNAc(b1-2)Man = target: Gal(b1-3)GlcNAc(b1-2)Man
Procedure, shortened: as §1

[17] = target: Gal(b1-3)GlcNAc(b1-3)GalNAc
Procedure, shortened: as §1

[18] = target: Gal(b1-3)[Fuc(a1-4)]GlcNAc(b1-6)GalNAc
Procedure, shortened: as §1

Gal(b1-4)Gal = target: Gal(b1-4)Gal
Procedure, shortened: as §1

[19] = target: Gal(b1-4)GlcNAc(b1-2)Man(a1-6)[Man(a1-3)]Man(b1-4)GlcNAc(b1-4)GlcNAc
Procedure, shortened: as §1

[20] = target: Gal(b1-4)GlcNAc(b1-3)Gal(b1-3)GalNAc
Procedure, shortened: as §1

[21] = target: Gal3S(b1-4)[Fuc(a1-3)]Glc6S
Procedure, shortened: as §1

Gal3S6S(b1-4)GlcNAc = target: Gal3S6S(b1-4)GlcNAc
Procedure, shortened: as §1

Gal3S6S(b1-4)GlcNAc6S = target: Gal3S6S(b1-4)GlcNAc6S
Procedure, shortened: as §1

Gal6S(b1-4)GlcNAc6S = target: Gal6S(b1-4)GlcNAc6S
Procedure, shortened: as §1

GalNAc(a1-3)Gal = target: GalNAc(a1-3)Gal
Procedure, shortened: as §1

B1: TAL6-6LysM (Trichoderma atroviride) (protein)
chain: AASKLGVPQPAQRDQVNCQLYAVQPNDNCIDISSKNNITYAQLLSWNPSLSSTCSNLASLNSSSICVSNPKGTFSISSNTVGATDIATTTAPVPSPTLDQTTSRCAKYYQVSDGDDCSHLTAQFAITLKDFIFLNSEVWQNCTNLELGYYYCVEPVGYISTYPGYLPTATTKPFNQTSATSLPYDGDPWARFSSNSSVIPIANGTRVDCYSYVYVKNLTENLFADCWNMASMYEITREELVLWNPSLGNDGSSGSNLSGAEASQVASSIAIPTTAPSSITTNLYTYPCTVAANISYCVALVSSTGALPTNTAPPGPHASGEISNCTAWFAPEAYDTCKSILDIFEMSFANFYKMNPSVGPDCSGLAVGTNYCVSTYPNGEDPNDDWDGDDSIPSISPTGIITPTPTQSGMVSNCNKFYDVHSNDGCSAIASSQHVDLSSLYKWNPAIKTDCSGLQASVYVCIGILTTSMSTTSKLPTTTSKPSTTSKPPTGITTPTPTQSGMVKNCNKFYDVHSGDGCSAIASSQKVNLSSFYLWNPAVKTDCSGLQASVFVCIGTLTTSMSTTTSKLPTTTSKPSTTSKPPTGIITPTPTQNGMVKNCNKFYDVHSGDGCSAIASSQKVNLSSFYLWNPAVKTDCSGLQASVFVCVGTATTTTAAGITTPTPTQSGMVSGCNKFYDVHAGDGCSAIASSQKIALSSLYKWNPAVKTDCSGLQASVYICIGVGNAAAARVTGAAASFLEQKLISEEDLNSAVDHHHHHH
glycan array binding signal (z-score) [1]: -0.234 | glycan array binding signal (z-score) [2]: 0.906 | glycan array binding signal (z-score) [3]: 0.449 | glycan array binding signal (z-score) [4]: -0.377 | glycan array binding signal (z-score) [5]: -0.205 | glycan array binding signal (z-score) [6]: 3.12 | glycan array binding signal (z-score) [7]: 2.68 | glycan array binding signal (z-score) (Fuc(a1-2)Gal6S(b1-4)Glc): -0.385 | glycan array binding signal (z-score) [8]: -0.724 | glycan array binding signal (z-score) [9]: 0.955 | glycan array binding signal (z-score) [10]: -0.757 | glycan array binding signal (z-score) [11]: 0.204 | glycan array binding signal (z-score) [12]: -0.108 | glycan array binding signal (z-score) [13]: 2.99 | glycan array binding signal (z-score) [14]: 0.538 | glycan array binding signal (z-score) [15]: 0.08 | glycan array binding signal (z-score) (Gal(a1-4)Gal(b1-4)Glc): 2.69 | glycan array binding signal (z-score) (Gal(b1-3)Gal): -0.192 | glycan array binding signal (z-score) [16]: -0.503 | glycan array binding signal (z-score) (Gal(b1-3)GlcNAc(b1-2)Man): 3.66 | glycan array binding signal (z-score) [17]: -0.729 | glycan array binding signal (z-score) [18]: 1.02 | glycan array binding signal (z-score) (Gal(b1-4)Gal): -0.397 | glycan array binding signal (z-score) [19]: 0.445 | glycan array binding signal (z-score) [20]: -0.573 | glycan array binding signal (z-score) [21]: 2.96 | glycan array binding signal (z-score) (Gal3S6S(b1-4)GlcNAc): 2.51 | glycan array binding signal (z-score) (Gal3S6S(b1-4)GlcNAc6S): 3 | glycan array binding signal (z-score) (Gal6S(b1-4)GlcNAc6S): -0.018 | glycan array binding signal (z-score) (GalNAc(a1-3)Gal): 2.44
